In PubChem BioAssay (Tox21):
A number with no mark means an inactive call. Results filed as inconclusive are left out. Where a call stands in place of a potency, no number is given. The source made the active and inactive calls. Unless noted, calls come from the whole dose curve; as a rule, active = well fitted curve in the direction sought with a large enough effect in the repeat runs; inconclusive = weak or mixed curves; inactive = no such curve, though single readings can be large; an effect the other way counts as inactive or inconclusive.

How the values were obtained:
[1] = qHTS assay for small molecule agonists of the p53 signaling pathway (AID 651631; calls by dose curve; note: nearly all actives have a fitted effect of over 15% in size)
Method in brief: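 Testing took place in human colorectal HCT-116 cells with stable p53RE-driven beta-lactamase. After 16 h of compound exposure at 37 °C, a FRET substrate was added and fluorescence recorded 2 h later.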

[2] = qHTS assay for small molecules that induce genotoxicity in human embryonic kidney cells expressing luciferase-tagged ATAD5 (AID 651632); note: nearly all actives have a fitted effect of over 15% in size
Method in brief: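 Luminescence read-out: after 16 hr compound exposure at 37C, ATAD5-luciferase HEK293T cells received Amplite, 30 min RT, then CCD imaging. A rise in signal marks genotoxic stress.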

[3] = qHTS assay for small molecule agonists of the p53 signaling pathway - cell viability (AID 651633; calls by dose curve; note: series mostly up to about 83 µM; nearly all actives have a fitted effect of over 30% in size)
Method in brief: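 p53RE-bla cells, seeded at 4,000 per well and rested 5 h at 37 C/5% CO2, received compounds in DMSO for 16 h at 37 C. CellTiter-Glo was then added, and luminescence was read after 30 min at room temperature to gauge cytotoxicity.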

[4] = qHTS assay for small molecules that induce genotoxicity in human embryonic kidney cells expressing luciferase-tagged ATAD5 - cell viability (AID 651634; calls by dose curve; note: nearly all actives have a fitted effect of over 25% in size)
Method in brief: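 HEK293T ATAD5-luc cells, 2,000/well; compound 15.5 hr, 37C/5% CO2; CellTiter-Fluor 30 min, 37C; fluorescence read.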

[5] = qHTS assay for small molecule disruptors of the mitochondrial membrane potential - cell viability (AID 720634; calls by dose curve;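 note: human HepG2 liver cancer cells; series mostly up to about 83 µM; nearly all actives have a fitted effect of over 20% in size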)
Method in brief: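 Luminescence from CellTiter-Glo (ATP content) gave viability in HepG2 cells, read in the same wells as the MMP dye assay after 1 hr compound exposure at 37 C.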

[6] = qHTS assay for small molecule disruptors of the mitochondrial membrane potential (AID 720635); note: potency is the fitted concentration of half-maximal effect
Method in brief: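 HepG2 cells (2,000/well) attached overnight at 37C, then took compound for 1 hr at 37C, 5% CO2. Mito-MPS dye was added for 30 min; fluorescence was read at 490/535 nm (monomers) and 540/590 nm (aggregates).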

[7] = qHTS assay to test for compound auto fluorescence at 590 nm (red) in HepG2 cells (AID 720674)
Method in brief: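 Compound auto-fluorescence is scored relative to Rose Bengal sodium, measured at 540/590 nm in live HepG2 cultures after 1 hr compound contact (37 C, 5% CO2).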

[8] = qHTS assay to test for compound auto fluorescence at 535 nm (green) in HepG2 cells (AID 720675)
[9] = qHTS assay to test for compound auto fluorescence at 460 nm (blue) in HEK293 cells (AID 720678)
Method in brief: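 Cells were seeded and left to adhere for 4-5 hr at 37C. Compounds were then pin-transferred. After an overnight incubation at 37C under 5% CO2, intrinsic fluorescence at 405/460 nm was measured and referenced to triamterene.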

[10] = qHTS assay to test for compound auto fluorescence at 535 nm (green) in HEK293 cells (AID 720680)
[11] = qHTS assay to test for compound auto fluorescence at 460 nm (blue) in HEK293 cell free culture (AID 720681)
Method in brief: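 Test compounds were pinned into cell-free culture medium (DMEM with 10% FBS) and fluorescence was read directly at Ex/Em 405/460 nm. Signals were expressed as fluorescence equivalents of triamterene, with DMSO vehicle as control.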

[12] = qHTS assay to test for compound auto fluorescence at 535 nm (green) in HEK293 cell free culture (AID 720682)
Method in brief: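 DMEM + 10% FBS, cell-free; cpd or DMSO pinned in; Ex485/Em535 read; output as fluorescein-equivalent signal.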

[13] = qHTS assay to test for compound auto fluorescence at 590 nm (red) in HEK293 cell free culture (AID 720683)
Method in brief: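 Tox21 10K library compounds were pinned into cell-free DMEM with 10% FBS and fluorescence was read at excitation 540 nm. Activity is expressed as Rose Bengal sodium equivalency.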

[14] = qHTS assay to test for compound auto fluorescence at 590 nm (red) in HepG2 cell free culture (AID 720684)
Method in brief: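 Ex 540 / Em 590 nm read of compound in cell-free MEM (10% FBS). Rose Bengal sodium reference.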

[15] = qHTS assay to test for compound auto fluorescence at 460 nm (blue) in HepG2 cell free culture (AID 720685)
Method in brief: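 Cell-free plates of MEM plus 10% FBS received 23 nL compound or DMSO vehicle; blue-channel (405/460 nm) intensity scored against triamterene as reference fluorophore.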

[16] = qHTS assay to test for compound auto fluorescence at 535 nm (green) in HepG2 cell free culture (AID 720686)
[17] = qHTS assay to test for compound auto fluorescence at 460 nm (blue) in HepG2 cells (AID 720687)
Method in brief: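 Cells (2,000/well in MEM with 10% FBS) attached overnight at 37 C, then were exposed to compound or DMSO for 1 hr at 37 C, 5% CO2. Fluorescence read at Ex/Em 405/460 nm, expressed as triamterene-equivalent signal.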

[18] = target: Glucocorticoid receptor (Homo sapiens) (UniProt P04150); test: qHTS assay to identify small molecule agonists of the glucocorticoid receptor (GR) signaling pathway (AID 720691; active = well fitted activation curve with a large enough effect in the signal ratio in the repeat runs, not every such curve was filed as active; the % refers to the signal ratio; note: potency is the fitted concentration of half-maximal effect)
Method in brief: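 HeLa GR-bla reporter line; cells pre-incubated 4 h, compound in DMSO 18 h at 37 C; LiveBLAzer B/G FRET substrate 2 h RT; fluorescence intensity read-out.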

[19] = target: Glucocorticoid receptor (Homo sapiens) (UniProt P04150); test: qHTS assay to identify small molecule antagonists of the glucocorticoid receptor (GR) signaling pathway (AID 720692; active = well fitted inhibition curve with a large enough effect in the signal ratio in the repeat runs, not every such curve was filed as active; the % refers to the signal ratio)
Method in brief: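 Read-out: beta-lactamase FRET substrate fluorescence, 2 h at room temperature, in HeLa cells stably carrying a GRE-driven bla reporter. Compounds were co-incubated with 5 nM dexamethasone agonist (final) for 18 h at 37 C.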

[20] = qHTS assay to test for compound auto fluorescence at 590 nm (red) in HEK293 cells (AID 720679)
Method in brief: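 Each well held 2,000 HEK293 cells in medium containing 10% dialyzed FBS. Following 4-5 hr attachment at 37C, 23 nL test compound or DMSO was added; plates sat overnight, and red fluorescence (540/590nm) was recorded.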

Sequence of Glucocorticoid receptor (Homo sapiens) (P04150 whole entry, looked up): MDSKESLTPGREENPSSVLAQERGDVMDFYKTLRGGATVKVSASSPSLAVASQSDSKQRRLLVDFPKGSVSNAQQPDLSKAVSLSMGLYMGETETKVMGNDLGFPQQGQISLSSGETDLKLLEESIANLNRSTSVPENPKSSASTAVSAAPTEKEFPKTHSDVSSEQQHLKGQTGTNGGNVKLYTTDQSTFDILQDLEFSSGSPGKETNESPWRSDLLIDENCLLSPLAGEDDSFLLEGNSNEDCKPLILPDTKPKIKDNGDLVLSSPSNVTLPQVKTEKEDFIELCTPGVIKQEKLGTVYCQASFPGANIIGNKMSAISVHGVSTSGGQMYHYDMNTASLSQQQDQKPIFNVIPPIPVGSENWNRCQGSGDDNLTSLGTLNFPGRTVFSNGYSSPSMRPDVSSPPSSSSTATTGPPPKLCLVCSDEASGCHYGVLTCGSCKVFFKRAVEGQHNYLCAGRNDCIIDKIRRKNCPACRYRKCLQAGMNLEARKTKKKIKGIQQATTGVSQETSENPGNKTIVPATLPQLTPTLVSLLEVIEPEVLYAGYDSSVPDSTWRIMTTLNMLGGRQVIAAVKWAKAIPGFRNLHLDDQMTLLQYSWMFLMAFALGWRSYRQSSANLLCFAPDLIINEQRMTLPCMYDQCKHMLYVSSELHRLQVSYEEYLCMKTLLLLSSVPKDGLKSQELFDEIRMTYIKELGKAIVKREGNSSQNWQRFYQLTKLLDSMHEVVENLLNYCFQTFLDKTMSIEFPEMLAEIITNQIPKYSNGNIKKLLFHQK

SMILES | Potency [1] | Potency [2] | Potency [3] | Potency [4] | Potency [5] | Potency [6] | outcome [7] | outcome [8] | outcome [9] | outcome [10] | outcome [11] | outcome [12] | outcome [13] | outcome [14] | outcome [15] | outcome [16] | outcome [17] | Potency [18] | Potency [19] | outcome [20]
CCCN(CCC)c1c([N+](=O)[O-])cc(C(C)C)cc1[N+](=O)[O-] | inactive | inactive | inactive | inactive | inactive | 12.2 µM (active) | inactive | inactive | inactive | inactive | inactive | inactive | inactive | inactive | inactive | inactive | inactive | – | – | –
Cc1ccccc1 | inactive | inactive | inactive | inactive | inactive | inactive | – | – | – | – | – | – | – | – | – | – | – | inactive | inactive | –
C[N+](C)(C)CC1CO1 (centres undefined) | inactive | inactive | inactive | inactive | inactive | inactive | inactive | inactive | inactive | inactive | inactive | inactive | inactive | inactive | inactive | inactive | inactive | – | – | –
CCCCC(CC)COC(=O)c1c(Br)c(Br)c(Br)c(Br)c1C(=O)OCC(CC)CCCC (centres undefined) | inactive | inactive | inactive | inactive | inactive | – | inactive | inactive | inactive | inactive | inactive | inactive | inactive | inactive | inactive | inactive | inactive | 33.8 µM (active) | – | inactive
CCCCCCCCCCCCN(C)C | inactive | inactive | inactive | inactive | inactive | inactive | inactive | inactive | inactive | inactive | inactive | inactive | inactive | inactive | inactive | inactive | inactive | inactive | – | –
C=CCc1ccccc1O | inactive | inactive | inactive | inactive | inactive | – | inactive | inactive | inactive | inactive | inactive | inactive | inactive | inactive | inactive | inactive | inactive | inactive | inactive | inactive
CCOP(=S)(OCC)SCSc1cc(Cl)ccc1Cl | inactive | inactive | inactive | inactive | inactive | – | inactive | inactive | inactive | inactive | inactive | inactive | inactive | inactive | inactive | inactive | inactive | inactive | – | inactive
OCCSSCCO | inactive | inactive | inactive | inactive | inactive | – | inactive | inactive | inactive | inactive | inactive | inactive | inactive | inactive | inactive | inactive | inactive | inactive | inactive | inactive
CN(C)N | inactive | inactive | inactive | inactive | inactive | inactive | inactive | inactive | inactive | inactive | – | inactive | inactive | inactive | inactive | inactive | inactive | inactive | – | inactive
C=CC(=O)NC(C)(C)CC(C)=O | inactive | inactive | inactive | inactive | inactive | – | inactive | inactive | inactive | inactive | inactive | inactive | inactive | inactive | inactive | inactive | inactive | inactive | – | inactive
O=[N+]([O-])O[C@H]1CO[C@H]2[C@@H]1OC[C@H]2O[N+](=O)[O-] | inactive | inactive | inactive | inactive | inactive | inactive | inactive | inactive | inactive | inactive | inactive | inactive | inactive | inactive | inactive | inactive | inactive | inactive | – | –
O=C(O)C(F)(F)C(F)(F)C(F)(F)C(F)(F)C(F)(F)F | inactive | inactive | inactive | inactive | inactive | – | inactive | inactive | inactive | inactive | inactive | inactive | inactive | inactive | inactive | inactive | inactive | inactive | inactive | inactive
CCCC[P+](CC)(CCCC)CCCC (tested in a mixture with another compound) | inactive | inactive | – | inactive | inactive | – | inactive | inactive | inactive | inactive | inactive | inactive | inactive | inactive | inactive | inactive | inactive | – | – | –
O=C(Cl)OCCOCCOC(=O)Cl | inactive | inactive | inactive | inactive | – | – | inactive | inactive | inactive | inactive | – | inactive | inactive | inactive | inactive | inactive | inactive | inactive | inactive | inactive
